NPC1 prom act: activators of NPC1 promoter. Huh7 NPC1 promoter luciferase reporter, 24 h. Potency, µM (doses to about 9.22 µM), usual class: activators. hit rate 2.4% among 320,000. AID 485313; note: nearly all actives have a fitted effect of over 60% in size
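Luminescence read-out of NPC1 promoter-driven luciferase in stably transfected Huh7 cells; compounds delivered in DMSO and left 24 h at 37C, 5% CO2, qHTS titration format.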
ELG1 genotoxic: induces genotoxicity in HEK293T cells with luciferase-tagged ELG1 | HEK293T ELG1-luciferase reporter, luminescence, 16 h | hit rate 1.3% among 330,000 | Potency, µM (series often up to 46 µM), most hits filed as activators; note: nearly all actives have a fitted effect of over 60% in size
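HEK293T cells expressing luciferase-tagged ELG1 were treated with compound or DMSO for 16 hr at 37°C. Luciferase activity was then read after 30 min with ONE-Glo at room temperature; rising signal flags genetic stress.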
FLuc modulator: inhibits or activates purified firefly luciferase, miR-21 counter-screen | purified FLuc, Km substrates, luminescence inhibition | Potency, µM (series often up to 57.5 µM), actives largely listed as inhibitors | hit rate 6.9% among 360,000 | AID 588342; note: nearly all actives have a fitted effect of over 55% in size
Target sequence (P08659 whole entry, looked up): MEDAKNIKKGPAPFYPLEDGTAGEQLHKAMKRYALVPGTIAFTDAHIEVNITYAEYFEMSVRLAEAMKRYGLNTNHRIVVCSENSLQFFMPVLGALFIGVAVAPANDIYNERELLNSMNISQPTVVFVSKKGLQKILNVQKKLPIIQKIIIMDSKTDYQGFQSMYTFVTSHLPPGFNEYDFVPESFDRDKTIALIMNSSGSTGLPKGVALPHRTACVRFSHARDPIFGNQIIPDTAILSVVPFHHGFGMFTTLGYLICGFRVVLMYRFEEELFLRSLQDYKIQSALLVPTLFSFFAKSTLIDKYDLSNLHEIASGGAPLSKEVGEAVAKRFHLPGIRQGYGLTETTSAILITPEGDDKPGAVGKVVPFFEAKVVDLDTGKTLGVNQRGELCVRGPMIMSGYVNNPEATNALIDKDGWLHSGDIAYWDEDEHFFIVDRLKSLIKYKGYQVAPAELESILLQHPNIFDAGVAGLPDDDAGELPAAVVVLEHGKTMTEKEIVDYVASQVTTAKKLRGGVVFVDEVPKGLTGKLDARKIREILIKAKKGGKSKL
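Purified P. pyralis luciferase (10nM final) with 10uM D-luciferin and 10uM ATP (Km levels) in 50mM Tris acetate pH 7.5, 10mM Mg acetate, 0.01% Tween-20, 0.05% BSA; qHTS 6-point titration, ~60 µM downward; luminescence read.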
ELG1 DNA repair: blocks ELG1-dependent DNA repair in HEK293T cells; HEK293T ELG1-luciferase reporter, luminescence, 16 h; DNA damage induced by 5-fluorouridine; Potency, µM (highest dose often 46.1 µM), hits mostly inhibitors; hit rate 2.3% among 330,000; AID 504467; note: nearly all actives have a fitted effect of over 55% in size
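Overnight (16 hr) co-exposure of 2,000 cells/well to 5-fluorouridine and compound at 37 °C preceded detection. Luciferase was quantified via ONE-Glo luminescence; loss of signal denotes inhibition.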
SMN2 splice up: SMN2 splice variant enhancement. Potency, µM (doses to about 46.1 µM), usual class: activators. AID 1458. HEK293 SMN2-luciferase splicing reporter, luminescence, 30-36 h. hit rate 2.8% among 210,000; note: nearly all actives have a fitted effect of over 55% in size
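HEK293 cells carry an SMN2 […]–luciferase reporter in which exon 7 inclusion puts luciferase in frame. Cells were plated 10-12 h before compound addition, then incubated 30-36 h at 37C. ONE-Glo luminescence was read; sodium butyrate at 4.5 mM final served as control.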
Rab9 prom act: activates the Rab9 promoter | Huh7 Rab9 promoter-luciferase reporter, luminescence, 24 h | Potency, µM (top dose mostly 9.22 µM), usual class: activators | AID 485297 | hit rate 2.8% among 320,000; note: nearly all actives have a fitted effect of over 60% in size
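Luciferase signal after 10 min detection reagent at ambient indicates Rab9 promoter upregulation; stably transfected Huh7 cells were treated 24 h with compound in DMSO at 37 °C, 5% CO2.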
Hits are given with their value; 0 = inactive; ? = inconclusive; - = no result given; [ ] = another dose, or the depositor's remark. In the library only some 9.2% were active in any assay of this set; here they are far more common. Calls come from the whole dose curve; as a rule, active = well fitted curve in the direction sought with a large enough effect; inconclusive = small, poorly fitted or top-dose-only effect, or another doubt; inactive = no such curve, though single readings can be large; an effect the other way counts as inactive or inconclusive.

SMILES	NPC1 prom act	ELG1 genotoxic	FLuc modulator	ELG1 DNA repair	SMN2 splice up	Rab9 prom act
COc1ccc(OC)c(NS(=O)(=O)c2ccc3[nH]c4c(c3c2)CCCCC4)c1	-	-	0	-	-	-
CCCN(Cc1cccs1)C(=O)Nc1cc(Cl)c(OC)cc1OC	-	-	0	-	-	-
CS(=O)(=O)N1CCc2cc(NC(=O)c3ccc(Cl)cc3Cl)ccc21	0	0	19µM	0	0	0
Cc1ccc(/C=N/Nc2ccnc3cc(Cl)ccc23)c(C)c1	0	0	0	18µM	0	0
COc1ccc(C2c3c(-c4ccccc4)n[nH]c3C(=O)N2c2ccc(C(=O)O)cc2)cc1 (stereo not drawn)	0	0	17µM	0	-	0
CC(C)(C)c1ccc(C(=O)Nc2nnc(SCC(=O)NCC3CCCO3)s2)cc1 (stereo not drawn)	0.5µM	?	0.076µM	?	-	0.32µM
Cc1ccc([N+](=O)[O-])cc1S(=O)(=O)Nc1ccc(-c2ccc(N3CCOCC3)nn2)cc1	0	0	?	0	-	0
Cc1cccc2c1NC(=O)/C2=C\C(=O)c1cccs1	0	0	4.78µM	0	0	0
Cc1ccccc1OC1CCN(C(=O)C2CCC(=O)N(C3CCCC3)C2)CC1 (stereo not drawn)	0	0	0	0	-	0
Cc1csc2c(N3CCN(C(=S)Nc4ccc(F)cc4F)CC3)ncnc12	0	0	24µM	?	-	0
CC(C)c1cc(C(=O)Nc2cccnc2)no1	3.98µM	?	0[2.3 µM]	?	35.5µM	2.82µM
COc1ccccc1CNC(=O)CN1C(=O)N(C)C2(CCCCC2)C1=O	0	0	0	0	-	0
CCCn1c(N)c(C(=O)CSc2nnc(Cc3ccccc3)o2)c(=O)n(C)c1=O	0	0	0	5.8µM	0	0
CC1CCc2sc(C(=O)NNC(=O)c3ccncc3)cc2C1 (stereo not drawn)	0	0	?	?	-	0
CCOc1ccc(Cl)cc1CN1CCOCC1	0	0	0	0	0	0
O=C(OCC(=O)N1CCCCCC1)c1cccs1	?	?	13µM	?	?	?
COc1ccc(-c2cc3nc(C)cc(N)n3n2)cc1	0.11µM	?	0.38µM	?	1.1µM	0.35µM
O=C(COc1ccc(Cl)cc1)Nc1ccc(NC(=O)c2ccco2)cc1	0	?	0	?	-	0
O=C(CSc1nnc(-c2ccccn2)n1Cc1ccccc1)Nc1ccc2c(c1)OCO2	0	0	0	20.6µM	0	0
COc1ccc(-c2cn(Cc3ccc(C(N)=O)cc3)c(-c3ccncc3)n2)cc1	3.2µM	?	2.4µM	?	-	2.5µM
CN(C(=O)c1ccc(NC(=O)c2ccco2)cc1)c1ccccc1	?	?	16.9µM	?	-	?
Cc1cn2c(=O)c(S(=O)(=O)Nc3ccc(OC(F)(F)F)cc3)c(C)nc2s1	-	-	0	-	-	-
CCOC(=O)c1cccc(NC(=O)Nc2ccc(OCC)cc2)c1	1.78µM	0	2.69µM	?	10µM	2.82µM
C=CCn1cccc(C(=O)Nc2ccc(OCC)cc2)c1=O	?	0	16.9µM	0	0	?
O=c1oc2ccccc2c(O)c1C=NCc1ccccn1	0	0	?	0	0	0
SMILES	NPC1 prom act	ELG1 genotoxic	FLuc modulator	ELG1 DNA repair	SMN2 splice up	Rab9 prom act
Cc1ccc(-c2noc(CN3C(C)CCCC3C)n2)cc1 (stereo not drawn)	0	20.6µM	?	0	0	0
O=C(OCC(=O)N1CCOCC1)c1ccc2c(c1)OCCO2	0	0	0	?	0	0
COc1cc(/C=C2/C(=N)N3C(c4ccccc4)=CSC3=NC2=O)ccc1OCC(=O)O	0	0	27µM	0	-	0
Cc1cccc(NC(=O)c2nc[nH]c2C(=O)NCCN(CCNC(=O)c2[nH]cnc2C(=O)Nc2cccc(C)c2)CCNC(=O)c2[nH]cnc2C(=O)Nc2cccc(C)c2)c1	-	0	-	0	-	-
O=C(NCCCNC(=O)c1ccc(F)cc1)c1ccc(F)cc1	0	0	0	0	-	0
COc1ccccc1/C=C/C=N/NC(=O)c1ccc2nc[nH]c2c1	0	0	17µM	0	0	0
COC(=O)c1sc(NC(=O)c2cc3c(s2)CCCC3)nc1C	0	1.2µM	2.4µM	?	4.5µM	0[1.84 µM]
CC1(C)CC(O)CC(C)(C)N1CC(O)COCc1ccccc1 (stereo not drawn)	0	0[9.26 µM]	0	0	-	0
Cc1c(NC(=O)c2ccc3c(c2)OCO3)cccc1-c1nc2ncccc2o1	0	0	?	?	0	0
O=C(O)c1ccc(Nc2cnc3ccccc3n2)cc1	?	?	13µM	?	0	2.8µM
Cc1ccc(S(=O)(=O)N2CCOCC2)cc1C(=O)NCc1ccccc1CN1CCCC1	0	0	0	0	-	0
Cc1ccc(/C=C/c2nc3ccccc3[nH]2)cc1	-	-	0.0757µM	-	-	-

Bioassay records (PubChem BioAssay)
